In the library only some 2.8% were active in any assay of this set; here they are far more common.
PAFAH1B3 FP inh – blocks human PAF acetylhydrolase 1B catalytic subunit 3 | recombinant PAFAH1B3, FP-rhodamine probe, fluorescence polarization | Q15102 | inhibition, % at 3.39 µM | 340,000 compounds, 0.28% hits;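 active = inhibition above the screen-wide average of all tested compounds plus 3 SD, cut at about 25% in these data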
Target sequence (Q15102 whole entry, looked up): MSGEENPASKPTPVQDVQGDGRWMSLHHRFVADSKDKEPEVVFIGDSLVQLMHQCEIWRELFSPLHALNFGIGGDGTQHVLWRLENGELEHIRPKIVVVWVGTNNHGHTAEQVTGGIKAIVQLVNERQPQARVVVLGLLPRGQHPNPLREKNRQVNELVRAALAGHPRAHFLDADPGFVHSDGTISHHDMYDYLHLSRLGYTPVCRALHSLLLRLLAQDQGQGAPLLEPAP
Fam108B inh – Fam108B inhibition, counter-screen for RBBP9 inhibitors; 300,000 compounds, 0.33% hits; AID 1947; recombinant Fam108B, FP-Rh probe fluorescence polarization; inhibition, % at 9.51 µM;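 active = inhibition above the screen mean inhibition plus 3 SD, computed separately per campaign, cut at about 18% in these data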;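 note: inhibitors lower polarization as less probe binds the enzyme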
pPAFAH inh – pPAFAH (human) enzyme inhibition | Q13093 | recombinant pPAFAH, FP-rhodamine probe fluorescence polarization | inhibition, % at 3.39 µM | 330,000 compounds, 1.5% hits;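 active = inhibition above the mean inhibition across the screen plus 3 SD, cut at about 25% in these data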;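 note: inhibitors block binding of the rhodamine activity-based probe so polarization drops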
Target sequence (Q13093 whole entry, looked up): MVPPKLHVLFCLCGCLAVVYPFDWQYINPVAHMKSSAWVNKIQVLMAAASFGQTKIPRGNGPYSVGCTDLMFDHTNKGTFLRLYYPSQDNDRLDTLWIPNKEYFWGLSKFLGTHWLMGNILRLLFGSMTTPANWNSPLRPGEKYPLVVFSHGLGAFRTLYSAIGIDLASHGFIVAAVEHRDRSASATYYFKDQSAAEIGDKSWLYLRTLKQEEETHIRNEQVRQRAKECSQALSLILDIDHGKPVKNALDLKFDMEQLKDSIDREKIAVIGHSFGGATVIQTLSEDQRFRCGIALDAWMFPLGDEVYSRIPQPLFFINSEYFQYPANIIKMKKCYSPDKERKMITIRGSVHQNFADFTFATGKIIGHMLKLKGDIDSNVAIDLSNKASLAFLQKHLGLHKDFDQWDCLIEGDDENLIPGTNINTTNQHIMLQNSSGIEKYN
PME-1 inh – PME-1 (human) inhibition. Q9Y570. recombinant PME-1, FP-Rh probe fluorescence polarization. inhibition, % at 5.9 µM. 320,000 compounds, 0.53% hits;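 active = inhibition above the campaign mean of all compounds plus 3 SD, cut at about 26% in these data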;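 note: competitive labeling of PME-1 active site by serine hydrolase directed probe; inhibitors block probe labeling so polarization falls and inhibition rises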
PAFAH1B2 inh – blocks human PAF acetylhydrolase 1b catalytic subunit 2; P68402; recombinant PAFAH1B2, FP-rhodamine activity probe, fluorescence polarization; inhibition, % at 3.39 µM; 340,000 compounds, 1.2% hits;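 active = inhibition above the mean of all tested compounds plus 3 SD, cut at about 24% in these data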
PAFAH2 FP inh – PAFAH2 (human) inhibition; Q99487; recombinant PAFAH2, FP-rhodamine activity probe, fluorescence polarization; inhibition, % at 3.39 µM; 340,000 compounds, 0.99% hits;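 active = inhibition above the mean over all tested compounds plus 3 SD, cut at about 30% in these data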;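 note: inhibitors block probe labeling of enzyme so polarization drops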
Large screens that a line does not name were inactive.

CCCN(CCC)c1nc(Cl)nc(NCc2ccco2)n1	pPAFAH inh 25.5
CN(C)c1ccc(C(=O)OCC(=O)NCCCc2ccccc2)cc1	pPAFAH inh 32.8, PAFAH2 FP inh 85.2
COc1cc(C(NC(C)=O)NC(C)=O)ccc1OCc1ccccc1	none
COc1cc2nc(Nc3ccc(C)c(C)c3)nc(N)c2cc1OC	none
Nc1n[nH]c(C2CC2)c1N=Nc1ccc(Cl)c(Cl)c1	PME-1 inh 30.8 (no result: PAFAH1B3 FP inh, PAFAH1B2 inh, PAFAH2 FP inh)
Cc1[nH]n(-c2ncc(-c3ccc(Cl)cc3)s2)c(=O)c1C(c1ccc(Cl)cc1)C(C#N)C#N (centres undefined)	pPAFAH inh 29
O=C(Nc1ccc2nc(-c3ccco3)c(-c3ccco3)nc2c1)N1CCCCCC1	Fam108B inh 40.4, pPAFAH inh 68.8 (no result: PAFAH1B3 FP inh, PAFAH1B2 inh, PAFAH2 FP inh)
Cc1cc(=O)oc2c3c(cc(OCC(=O)N[C@@H](CC(C)C)C(=O)O)c12)OC(C)(C)CC3	PAFAH1B2 inh 35
O=C(COC(=O)c1ccc(CNS(=O)(=O)c2ccc(F)c(Cl)c2)cc1)NC1CCCCCCC1	none
C=C[C@]1(C)C=C2CCC3[C@](C)(CCC[C@@]3(C)C(=O)O)C2CC1 (some centres undefined)	PAFAH1B2 inh 68, PAFAH2 FP inh 43
CCCC(=O)NC(=S)Nc1ccc(S(=O)(=O)N2CCc3ccccc32)cc1	none (no result: PAFAH1B3 FP inh, PAFAH1B2 inh, PAFAH2 FP inh)
O=C(CSc1ccccn1)Nc1nc2ccc(Br)cc2s1	none
Cc1cc(NC(=O)CN2C(=O)NC3(CCCCCC3)C2=O)ccc1Br	none (no result: Fam108B inh)
CCN(CC)S(=O)(=O)c1cccc(-c2n[nH]c(=S)n2Cc2ccccc2)c1	none
O=C(COC(=O)CCC1CCCC1)Nc1ccccc1Br	pPAFAH inh 34 (no result: Fam108B inh)
Cc1cccnc1NC(=S)NC(=O)c1oc2ccccc2c1C	none
CC(C)(C)c1ccc(OCC(=O)NCc2ccco2)c(Br)c1	pPAFAH inh 28.5
COc1ccccc1Nc1ccc(Nc2ccccc2OC)nn1	none
CN1OC[C@@H]2CN(C(=O)CCc3ccccc3)[C@H](c3cccc(-c4ccccc4)c3)C[C@@H]21	none (no result: Fam108B inh, pPAFAH inh, PME-1 inh)
CC(C)(C)NC(=O)C(=O)NNC(=O)COc1ccc(Br)cc1	PAFAH1B2 inh 31.2
Cc1ccc(NC(=O)CSc2sc3c(O)cc(=O)[nH]c3c2C#N)c(F)c1	pPAFAH inh 31
Cc1ccc(SCC(=O)OCC(=O)N(C)C2CCS(=O)(=O)C2)cc1C (centres undefined)	pPAFAH inh 25 (no result: Fam108B inh)
Cn1c(N)c(C(=O)COC(=O)c2ccnc3ccccc23)c(=O)n(C)c1=O	none
CCOC(=O)CC(=O)CSc1[nH]c(=O)cc(C)c1C#N	none
CNC(=O)COC(=O)c1cc(-c2ccco2)nc2ccccc12	pPAFAH inh 24.8
COc1cccc(C2CC(=O)Nc3cc4c(cc32)CCC4)c1 (centres undefined)	pPAFAH inh 31.9
COc1ccccc1Nc1nc(-c2sc(NC(=O)c3ccc([N+](=O)[O-])cc3)nc2C)cs1	Fam108B inh 25 (no result: PAFAH1B3 FP inh, PAFAH1B2 inh, PAFAH2 FP inh)
NNc1cc([N+](=O)[O-])cc2c1C(=O)N(Cc1ccccc1)S2=O (centres undefined)	none
CCOC(=O)c1c(NC(=O)/C=C/C(=O)O)sc(C)c1-c1ccc(F)cc1	pPAFAH inh 26
C=C1SC(Nc2c(C)cc(C)cc2C)=NC12CCCCC2	none
N#C/C(=C\c1ccc(-c2cccc([N+](=O)[O-])c2)o1)C(=O)Nc1nc(-c2cccs2)cs1	pPAFAH inh 33
O=C(CN1C(=O)C2CCCCC2C1=O)OCC(=O)c1ccc(Cl)s1 (centres undefined)	pPAFAH inh 26, PAFAH2 FP inh 40
CC(C)C(=O)Nc1ccc2c(c1)nc(CCN1CCN(c3ccccn3)CC1)n2C	none (no result: Fam108B inh, pPAFAH inh, PME-1 inh)
CCN(c1ccc(NC(=O)COC(=O)/C=C/c2ccco2)cc1)C(C)C	none (no result: Fam108B inh, PME-1 inh)
COc1ccc(C(=O)c2sc3nc(-c4ccccc4)ccc3c2N)cc1	PME-1 inh 34.7
C#CCN1Cc2ccccc2Oc2cc(Br)ccc2S1(=O)=O	none (no result: Fam108B inh, PME-1 inh)
Cc1noc(COc2ccccc2OCC(N)=O)n1	none (no result: PAFAH1B3 FP inh, PAFAH1B2 inh, PAFAH2 FP inh)
O=C(NNS(=O)(=O)c1ccc2ccccc2c1)c1cc(-c2ccccn2)nc2ccccc12	PAFAH1B2 inh 26.0
Cc1cc(NCCCn2ccnc2)n2nc(C)c(-c3ccc(Cl)cc3)c2n1	pPAFAH inh 25
O=C1NCCN1C(=O)N(c1ccccc1)c1ccccc1	none
CC(=O)Nn1cnc2c(c1=O)C1(CCCC1)Cc1ccccc1-2	PAFAH1B2 inh 25.2
CC(C)NC(=O)COC(=O)c1ccc(Oc2ccccc2)cc1	pPAFAH inh 25.9, PAFAH2 FP inh 67.2
CC1CN(S(=O)(=O)c2cc(C(=O)NC(C)c3cccnc3)ccc2Cl)CC(C)O1 (centres undefined)	none (no result: Fam108B inh, PME-1 inh)
Cc1c(NC(=O)c2ccc([N+](=O)[O-])o2)cccc1-c1nc2ncccc2o1	none
Cc1nc2[nH]c(=S)[nH]c(=O)c2nc1C	none (no result: Fam108B inh, pPAFAH inh, PME-1 inh)
Cn1ncc(Cl)c1C(=O)NNC(=O)Nc1cccc2ccccc12	none (no result: Fam108B inh, pPAFAH inh, PME-1 inh)
CCCNC(=O)COC(=O)c1ccc(-c2ccccc2)cc1	pPAFAH inh 24.8, PAFAH2 FP inh 60.2
O=C(COC(=O)CCC1CCCC1)Nc1ccc(Cl)cc1F	pPAFAH inh 27
O=C(Nc1nc(-c2ccccn2)cs1)C1CC1	none
N#Cc1cccnc1N1CCN(C(=O)c2cccs2)CC1	none (no result: Fam108B inh, pPAFAH inh, PME-1 inh)
CC(=O)NC(=S)NNC(=O)COc1ccc(Br)cc1	none (no result: Fam108B inh, pPAFAH inh, PME-1 inh)
O=C(COC(=O)c1ccc(Cl)nc1)NCc1ccc(F)cc1	none (no result: Fam108B inh, PME-1 inh)
O=C(O)CN1C(=O)C(=O)N(Cc2ccc(Cl)cc2Cl)C1=O	PAFAH1B2 inh 25
C=C(CO)C1Cc2cc(C(C)=O)ccc2O1 (centres undefined)	none
CC1CCCN(S(=O)(=O)c2ccc(C(=O)Nc3nnc(-c4ccco4)o3)cc2)C1 (centres undefined)	none
CCC(CO)Oc1cc(NC(=O)Cc2ccccc2)c2ncn(C(C)C)c2c1 (centres undefined)	pPAFAH inh 26 (no result: Fam108B inh, PME-1 inh)
O=C(CCCN1C(=O)/C(=C/c2cccs2)SC1=S)Nc1cc([N+](=O)[O-])ccc1O	pPAFAH inh 30
CN(C(=O)CSc1nc(-c2ccc(C(C)(C)C)cc2)c(C#N)c(=O)[nH]1)C1CCCCC1	PAFAH1B2 inh 31
Cc1ccc(S(=O)(=O)N2CCN(C(=O)c3cc4c(s3)CCCC4)CC2)cc1	none (no result: Fam108B inh)
C[C@H](OC(=O)N1CCN(C(c2ccccc2)c2ccccc2)CC1)[C@@H]1O[C@@]2(C)CCC[C@H]1O2	none
Cc1ccc(F)cc1NC(=O)CCNC(=O)c1ccc([N+](=O)[O-])cc1	none
Cc1c(C(=O)NNC(=O)c2cccnc2)cccc1[N+](=O)[O-]	none (no result: Fam108B inh, PME-1 inh)
CC(CCc1ccccc1)NS(=O)(=O)c1ccccc1 (centres undefined)	PAFAH1B2 inh 33
Nc1ncnc2c1ncn2[C@@H]1O[C@H](CNC(=O)[C@@H](N)C2CCCCC2)[C@@H](O)[C@H]1O	none (no result: Fam108B inh, PME-1 inh)
O=c1c2ccccc2c(=O)n2n1Cc1ccccc1C2	none
COc1ccc(O)cc1	none (no result: Fam108B inh, PME-1 inh)
CNC(=O)N(O)C1N(/N=C/c2ccc(SC)cc2)C(=S)SC1(C)C (centres undefined)	none
CCCn1c(SCC(=O)N2CCCC2=O)nc2ccccc2c1=O	none (no result: Fam108B inh, pPAFAH inh, PME-1 inh)
CCOC(=O)NC(=O)CSc1nc(-c2ccc(C)c(C)c2)cn1-c1ccccc1	pPAFAH inh 31.7
NNC(=S)NC1CCCCCCCCCCC1	PAFAH1B2 inh 55.1
